This is part of a sample that, as a whole, favours compounds with a hit. Of some 83,000 tested, about 20% had one in any assay.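 The endpoint reported here, percent growth, reads 100 for growth as untreated, 0 for no net growth and -100 for all cells dead.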 A number with no mark means an inactive call. The source made the active and inactive calls. Rule for the calls: active = growth percent below 10; inactive = the rest.

Assay in all cases: NCI-60 one-dose screen, 48 h (100 = growth as untreated, 0 = no growth, -100 = all killed)
Common to all, as to settings: 10 µM unless noted

Assay [1] deals with SR leukemia.
Assay [2] deals with RPMI-8226 leukemia.
Assay [3] deals with OVCAR-8 ovarian.
Assay [4] has as its system OVCAR-5 ovarian.
Assay [5] deals with OVCAR-4 ovarian.
Assay [6] relates to SK-OV-3 ovarian.
Assay [7] has as its system IGROV1 ovarian.
Assay [8] concerns OVCAR-3 ovarian.
In assay [9] the test system is HS 578T breast.
The test system of assay [10] is NCI/ADR-RES ovarian.
The subject of assay [11] is T-47D breast.
Assay [12] deals with BT-549 breast.
The subject of assay [13] is MDA-MB-435 melanoma.
The test system of assay [14] is SW-620 colon.
Assay [15] has as its system MCF7 breast.
Assay [16] deals with HCT-116 colon.
Assay [17] concerns HCC-2998 colon.
Assay [18] deals with KM12 colon.

For the molecule `COc1cc(NC(=O)c2cncnc2Nc2ccc3c(ccn3Cc3cccc(F)c3)c2)cc(OC)c1`, the growth in assay [1] was 19.7%; in assay [2], 63.5%; in assay [3], 65.8%; in assay [4], 71.7%; in assay [5] it was 95.1%; in [6] it was 67%. For the same molecule, the growth in assay [7] was 50.8%; in assay [8], 23%; in assay [9], 51%; in assay [10], 42.1%; in [11], 70.9%; in assay [12], 68.1%. In addition, the growth was -4.76% (active) in [13]; 29.6% in assay [14]; 28.2% in assay [15]; 44.5% in assay [16]; 72.9% in [17]; 34.8% in assay [18].

As for `O=C1c2ccccc2-c2c1c1ccncc1c(=O)n2CCCn1ccnc1`, the growth in assay [1] is -16.2% (active); in assay [2], 34.1%; in [3], 32.9%; in [4], 88.5%; in assay [5], 72.7%; in assay [6], 73.6%. The growth is 44.9% in assay [7]; 67.1% in [8]; 60.8% in assay [9]; 53.6% in assay [10]; 23.6% in assay [11]; 46.7% in assay [12]. The growth in [13] is 86.3%; in assay [14], 18.7%; in assay [15] it was 9.35% (active); in [16], 5.31% (active); in [17] it was 73.9%; in assay [18], 32.8%.

On to `COC(=O)c1nc(-c2ccccc2)oc1S(=O)(=O)NCC(c1ccc(Cl)cc1)N1CCCCC1` (centres undefined), for which the growth is -3.58% (active) in [1]; 20% in [2]; 57% in assay [3]; 90.8% in [4]; 89.3% in [5]; 95.5% in [6]. Moreover, the growth in assay [7] was 56.5%; in assay [8], 57.5%; in assay [9] it was 100%; in assay [10], 89%; in assay [11], 52.1%; in assay [12], 55.8%. Moreover, the growth in assay [13] was 72.1%; in [14], 36.2%; in [15], 34.7%; in assay [16], 78%; in assay [17], 117%; in assay [18] it was 80.6%.

As to `Nc1nc(N)c2c(n1)NC(c1cccc(Nc3ccnc4cc(C(F)(F)F)ccc34)c1)CC(c1ccc(Cl)cc1)=N2` (centres undefined), the growth in assay [1] was 3.26% (active); in assay [2], -1.21% (active); in [3] it was 62.4%; in [4], 105%; in assay [5], 60.1%; in assay [6] it was 64.9%. Also, the growth in [7] is 52.9%; in assay [8], 26.6%; in assay [9], 62.1%; in assay [10], 54.4%; in assay [11], 73.7%; in [12], 114%. Besides, the growth in assay [13] is -24.8% (active); in assay [14], 25.6%; in assay [15], 16.1%; in assay [16], 15.1%; in assay [17] it was 51.8%; in [18] it was 21.3%.

For the molecule `CCCCCCCCNC(=O)[C@@H](N)CSCOC(C)=O`, the growth was 100% in assay [1]; 87.9% in assay [2]; 85.5% in [3]; 103% in assay [4]; 112% in assay [5]; 95.3% in assay [6]. The growth in [7] was 103%; in [8], 97.4%; in assay [9], 93.4%; in assay [10], 82.7%; in assay [11], 96.1%; in [12], 111%. The growth in [13] is 19.1%; in assay [14] it was 84.6%; in [15] it was 108%; in assay [16], 92.7%; in assay [17], 101%; in assay [18] it was 38.1%.

On to `COc1cccc(C(=O)Nc2cccc(NC(=O)c3ccccn3)c2)c1`, for which the growth in assay [1] was 77%; in assay [2], 101%; in assay [3], 104%; in [4], 94.3%; in assay [5] it was 96.4%; in [6], 97.7%. Also, the growth is 101% in assay [7]; 105% in assay [8]; 116% in assay [9]; 96.1% in [10]; 87.4% in assay [11]; 91.3% in assay [12]. For the same molecule, the growth is 93.2% in assay [13]; 109% in [14]; 83% in assay [15]; 94% in assay [16]; 83.2% in assay [17]; 99.6% in assay [18].

Take `Cn1ccnc1C(=O)/C=C/c1ccc(C(=O)Nc2c(F)c(F)c(F)c(F)c2F)cc1`: the growth in assay [1] is -17.4% (active); in assay [2] it was -9.03% (active); in assay [3], 20.6%; in assay [4], 13.1%; in [5] it was 22.4%; in [6], 62.1%. For the same molecule, the growth was 0.574% (active) in assay [7]; -4% (active) in assay [8]; 48.5% in assay [9]; 7.31% (active) in [10]; 9.11% (active) in [11]; 22.4% in assay [12]. Also, the growth in assay [13] is 48.7%; in assay [14], -14.3% (active); in assay [15], 13%; in [16] it was -21.5% (active); in assay [17], -4.74% (active); in assay [18], -58.7% (active).

Regarding `CCN1C(=O)N(CC)C2C1NN=c1s/c(=C\c3ccc([N+](=O)[O-])cc3)c(=O)n12` (centres undefined), the growth in assay [1] was 19.9%; in assay [2], 24.3%; in [3] it was 15.3%; in assay [4], 35%; in assay [5] it was 47.7%; in assay [6], 42.8%. Moreover, the growth was 22.6% in assay [7]; 7.68% (active) in assay [8]; 17.1% in assay [9]; 9.89% (active) in assay [10]; 23.9% in assay [11]; 32.7% in [12]. The growth was -23.4% (active) in assay [13]; 19.8% in assay [14]; 7.6% (active) in [15]; 7.31% (active) in assay [16]; 11.4% in assay [17]; 19.6% in [18].

These data come from PubChem BioAssay (NCI).
